Reference: article PMC4336329 (PLoS ONE, 2015)
Among all 310,000 compounds or so, about 14,000 (4.5%) showed an effect of 50% or more. Effects have a minus sign here. What follows is part of a selection rich in strong results, with near analogues and random picks from the rest.

Biological target: human ether-à-go-go-related gene (hERG) potassium channel (human, UniProt Q12809)
Test: primary screen, population patch clamp on CHO cells stably expressing hERG; higher = less effect of the substance
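Also: peak tail current of the secondary pulse compared with the same well before compound.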

Chain of human ether-à-go-go-related gene (hERG) potassium channel (Q12809 whole entry, looked up): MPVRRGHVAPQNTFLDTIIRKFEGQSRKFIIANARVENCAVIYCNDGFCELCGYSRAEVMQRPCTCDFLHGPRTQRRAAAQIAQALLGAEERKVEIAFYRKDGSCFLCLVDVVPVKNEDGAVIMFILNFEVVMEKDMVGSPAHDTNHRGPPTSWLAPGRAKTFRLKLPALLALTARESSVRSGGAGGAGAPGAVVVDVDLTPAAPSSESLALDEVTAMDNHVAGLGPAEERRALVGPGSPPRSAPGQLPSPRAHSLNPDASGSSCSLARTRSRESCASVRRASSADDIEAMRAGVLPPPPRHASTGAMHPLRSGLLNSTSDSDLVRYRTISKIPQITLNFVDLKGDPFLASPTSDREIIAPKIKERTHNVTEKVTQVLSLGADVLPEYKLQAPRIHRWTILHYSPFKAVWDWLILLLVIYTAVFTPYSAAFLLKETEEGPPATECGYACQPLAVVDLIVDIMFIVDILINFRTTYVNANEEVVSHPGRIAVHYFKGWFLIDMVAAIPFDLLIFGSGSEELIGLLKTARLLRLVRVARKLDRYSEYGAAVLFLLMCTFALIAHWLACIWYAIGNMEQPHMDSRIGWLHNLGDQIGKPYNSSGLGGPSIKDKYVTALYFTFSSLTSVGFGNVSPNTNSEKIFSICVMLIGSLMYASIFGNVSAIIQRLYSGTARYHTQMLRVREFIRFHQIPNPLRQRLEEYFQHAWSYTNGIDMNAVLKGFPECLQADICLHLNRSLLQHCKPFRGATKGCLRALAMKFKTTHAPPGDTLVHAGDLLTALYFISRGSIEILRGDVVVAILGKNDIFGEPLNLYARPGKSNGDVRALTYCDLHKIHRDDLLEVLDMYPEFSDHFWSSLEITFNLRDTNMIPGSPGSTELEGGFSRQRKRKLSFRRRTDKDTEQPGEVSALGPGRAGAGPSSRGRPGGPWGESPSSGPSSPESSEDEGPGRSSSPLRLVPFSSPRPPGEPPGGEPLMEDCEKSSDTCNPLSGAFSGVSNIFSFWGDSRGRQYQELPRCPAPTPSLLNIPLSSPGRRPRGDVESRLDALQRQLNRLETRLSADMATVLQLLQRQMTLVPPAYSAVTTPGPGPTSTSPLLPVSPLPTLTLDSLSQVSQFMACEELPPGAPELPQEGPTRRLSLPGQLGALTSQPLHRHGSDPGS

| Structure (SMILES) | hERG current change (%, negative = inhibition) at 10uM [%] |
| --- | --- |
| CCC(CC)COC(=O)C1=C(C)NC(=O)NC1c1ccc([N+](=O)[O-])cc1 (stereo not shown) | 11.6 |
| CCC(OC(=O)c1nsc(Cl)c1Cl)C(=O)NCCc1ccccc1 (stereo not shown) | 16 |
| CCCOc1ccc(OCCCCNC(C)CC)cc1.O=C(O)C(=O)O (stereo not shown) | -18.9 |
| NC(=S)NNC(=O)/C(=C/c1ccc(Br)cc1)NC(=O)c1ccccc1 | 40 |
| O=S1OCCN1c1ccccc1 (stereo not shown) | 10.4 |
| COc1ccc(CN2CCN(Cc3ccc(C(F)(F)F)cc3)CC2)cc1.O=C(O)C(=O)O | -65.7 |
| C=CCc1ccc(OC)c(OC)c1 | 23.8 |
| COc1ccc(-c2cnn3c4c(c(C)nc23)CCN4C2CCCC2)cc1OC | 2.7 |
| O=C(O)CCCCC1SCC2NC(=O)NC21 (stereo not shown) | 3.46 |
| O=C(NCCc1nc2ccccc2[nH]1)c1cc([N+](=O)[O-])cc([N+](=O)[O-])c1 | -8.57 |
| O=C(Nc1ccc(Cl)cc1)N1CCN(c2ccc3nnc(-c4ccc(F)cc4)n3n2)CC1 | -28.3 |
| O=C(c1ccccc1)N1CCN(CCc2ccccc2)CC1 | -43.6 |
| Cc1cccc(NC(=O)COC(=O)CCCC2=NS(=O)(=O)c3ccccc3N2)c1 | 10.7 |
| COc1ccccc1NS(=O)(=O)c1ccc2oc(SC)nc2c1 | 2.84 |
| Cc1nnc(Nc2ccc(Cl)cc2)n(N)c1=O | 8.16 |
| COc1ccc(OC)c(/C=N/n2c(COc3ccccc3)n[nH]c2=S)c1 | 12.2 |
| COC(=O)c1sccc1N/N=C/c1cccc(Oc2ccccc2)c1 | -7.09 |
| O=C(NCCN1CCOCC1)c1cc(Sc2ccccc2Cl)nc2ccccc12 | -27.1 |
| O=S1(=O)N=C(N(CCO)/N=C/c2ccc(Br)cc2)c2ccccc21 | 15 |
| COC(=O)c1ccccc1NC(=S)NC(NC(=O)COc1ccccc1)C(Cl)(Cl)Cl (stereo not shown) | 7.66 |
| COc1cc(CC(=O)N/N=C/c2ccccc2)c([N+](=O)[O-])cc1OC | 0.219 |
| COc1cc(OC)c2ccc(=O)oc2c1C(CC(=O)N1CCCC(C)C1)c1ccc2c(c1)OCO2 (stereo not shown) | 4.24 |
| CCCCCn1c(SCC2CCCO2)nc2cc(C(=O)N3CCC(C(N)=O)CC3)ccc2c1=O (stereo not shown) | -64.7 |
| COc1cccc(-c2nnc3n2N=C(c2cccc(Br)c2)CS3)c1 | 6.32 |
| Fc1cc(Br)ccc1NC(=S)NCCc1ccccc1 | -1.43 |
| CCOC(=O)c1c(C)oc2c1cc(NS(=O)(=O)c1ccc(C(=O)O)cc1)c1ccccc12 | -60.7 |
| COc1ccc(NC(=O)CSc2nc(SC)ns2)c(OC)c1 | 2.53 |

| Structure (SMILES) | hERG current change (%, negative = inhibition) at 10uM [%] |
| --- | --- |
| CC1CCN(C(=O)CSCC(=O)Nc2nc(-c3cccs3)cs2)CC1 | -20.6 |
| CCNC(=O)c1c(NC(=O)c2cc(-c3cc(C)ccc3O)n[nH]2)sc2c1CCCC2 | 30.5 |
| COc1ccc(CNC(=O)c2cccc(NC(=O)c3ccccc3)c2)cc1 | -71.5 |
| CCOC(=O)c1oc2ccccc2c1CN1CCN(C(=O)c2ccccc2)CC1 | -41.7 |
| O=C(NCc1ccco1)Nc1ccc2snnc2c1 | 2.51 |
| COc1ccc(CC(=O)NNc2ncnc3c2cnn3-c2ccc(C)cc2)cc1OC | 10.5 |
| COc1ccc(C)cc1NC(=O)CSc1nnc(-c2ccco2)n1Cc1ccco1 | -12.8 |
| O=C(C[n+]1cc(Br)cc2ccccc21)c1ccc(Br)cc1.[Br-] | -83.3 |
| Cc1ccccc1NC(=S)N1CCC(C(=O)c2ccc(F)cc2)CC1 | -45 |
| OCCC1CN(Cc2cnn(-c3ccc(F)cc3)c2)CCN1Cc1ccsc1 (stereo not shown) | -65.7 |
| O=C(CCCc1ccccc1)NCCS(=O)(=O)N1CCN(c2ccccc2F)CC1 | -18.5 |
| CCOc1cc(C(=O)CCC(=O)OCC(=O)Nc2ccc(C)c(S(=O)(=O)N(C)C)c2)ccc1O | -32.7 |
| CSc1nc(C)cc(C)c1C(N)=O | 8.49 |
| Cc1cc(C)nc(-n2nc(C)cc2NC(=O)CNC(C)c2ccccc2)n1 (stereo not shown) | -62.2 |
| CC(C)CNC(=O)CSc1n[nH]c(=O)n1CCc1ccccc1 | 22.1 |
| CC(C)[N+]12CCC(CC1)C(C(O)(c1ccccc1)c1ccccc1)C2.[I-] (stereo not shown) | 16.9 |
| CCOC(=O)c1oc2ccccc2c1CN1CCOCC1.Cl | -4.56 |
| COC(=O)N1C(=O)[C@](c2ccccc2)(C(C)C)N1C(=O)OC | 12.2 |
| COc1ccc(S(=O)(=O)Nc2c(NC3CCCCC3)c3ccccc3oc2=O)cc1OC | -6.99 |
| O=C(O)C(=O)O.O=C(c1cccs1)N1CCN(CCCc2ccccc2)CC1 | -64.5 |
| Cc1cc(NCCCN2CCOCC2)n2ncc(-c3ccccc3)c2n1 | -21 |
| C=CCNC(=S)N1CCN(c2ncc3c(=O)c(C(=O)O)cn(CC)c3n2)CC1 | 2.8 |
| CN(Cc1ccccc1)C(=O)C1CCCN(Cc2ccc(Cl)cc2)C1.O=C(O)C(=O)O (stereo not shown) | -71 |
| Cn1c(SCc2ccccc2)nnc1-c1ccc2nonc2c1 | -9.18 |
| COC(C(=O)Nc1ccnn1C1CCN(Cc2ccc(C)s2)CC1)c1ccccc1 (stereo not shown) | -50.8 |
| CC(C)CCNC(=O)CN(C(=O)CCC(=O)Nc1nccs1)c1ccc2c(c1)OCCO2 | -4.45 |
| CC(C)(C)c1ccc(OCC(O)CN2CCN(c3ccccn3)CC2)cc1.Cl (stereo not shown) | -16 |

| Structure (SMILES) | hERG current change (%, negative = inhibition) at 10uM [%] |
| --- | --- |
| COc1ccc(CN2CCN(Cc3ccccc3F)CC2)cc1.O=C(O)C(=O)O | -43.2 |
| O=C(COc1ccc(S(=O)(=O)N2CCCC2)cc1Cl)N1CCN(c2ccccc2)CC1 | -15.5 |
| O=C(c1ccccc1)c1cccn1CC(=O)N1CCN(C2CCCCC2)CC1 | -52.6 |
| COc1ccc(NC(=O)COc2ccccc2F)cc1S(=O)(=O)N1CCCCC1 | 6.02 |
| O=C(CC1C(=O)NCCN1Cc1ccc(F)c(F)c1)NCCCn1ccnc1 (stereo not shown) | 19 |
| C=CCn1cc(/C=N\NC(=O)c2cc3c(ccc4ccccc43)o2)c2ccccc21 | -4.85 |
| O=C1/C(=C/c2cccnc2)CC/C1=C\c1cccnc1 | -24.5 |
| CN(C)/C=C\C(=C/C(=O)C(F)(F)F)Nc1ccccc1Oc1ccccc1 | -24.4 |
| Cc1ccc(-c2nc(N3CCN(C)CC3)c3ccccc3n2)cc1.Cl | -59.9 |
| Cc1ccc(N(CC2=NCCN2)c2cccc(O)c2)cc1.Cl | -58.3 |
| CC(C)(C)c1ccc(NC(=O)CNC2CCCc3ccccc32)cc1.Cl (stereo not shown) | 2.24 |
| Cc1ccc(OCC(O)CN2CCN(c3ccccn3)CC2)c(C)c1.Cl (stereo not shown) | -60.5 |
| COc1ccc(-c2nc(CS(=O)CC(=O)NC(C)CCc3ccccc3)c(C)o2)cc1OC (stereo not shown) | -16.8 |
| O=C(c1ccc(Oc2ccc(Cl)cc2)c([N+](=O)[O-])c1)N1CCCC1 | -63 |
| COc1cc(OC)cc(C(=O)N[C@H](C(=O)Nc2ccc3c(c2)OCO3)C(C)C)c1 | 11 |
| O=C(c1ccccn1)C1CCCN(Cc2nc(Cc3cccc(F)c3)no2)C1 (stereo not shown) | -5.63 |
| COCc1ccc(CN2CCc3c([nH]c4ccccc34)C2CC(C)C)o1 (stereo not shown) | -58.7 |
| Cc1cccc(C(=O)Oc2ccccc2/C=N/NC(=O)c2ccc(NC(=O)C(C)(C)C)cc2)c1 | -4.88 |
| CCN1CCN(CCc2nc3cc(NC(=O)COc4ccccc4)ccc3n2C)CC1 | -49.8 |
| C=CCN1CCN(C(=O)CCc2ccccc2)CC1 | 13.8 |
| CCOC(=O)C1(CCCc2ccccc2)CCN(S(=O)(=O)N(C)C)CC1 | -4.73 |
| CCN(CC)c1cc(-c2ccccc2)ncn1.Cl | -16.5 |
| CCCCNC(=O)N1CCCC(N(C)CCc2ccc(OC)c(OC)c2)C1 (stereo not shown) | -67.8 |
| CCCCOc1ccc(C)cc1CN(CCO)CCO.Cl | 1.6 |
| Cc1cc(OCC(=O)N[C@H](C(=O)O)c2ccccc2)c2c3c(c(=O)oc2c1)CCC3 | 12.1 |
